In ChEMBL document CHEMBL3988442, “University of Dundee, Small-Polar-MMV Screening Library” (2021):
For some of these results: Entries with a potency or affinity are not part of this list.

What was measured:
Design in all cases: scale not given: direction of the effect not stated beside the values
[1] = molecular target: Protein translocase subunit SecA (Escherichia coli (strain K12)) (UniProt P10408); assay: Assay to Identify E. coli SecA ATPase Inhibitors; format: functional; conditions: 30 µM
Protein translocase subunit SecA (Escherichia coli (strain K12)), sequence (P10408 whole entry): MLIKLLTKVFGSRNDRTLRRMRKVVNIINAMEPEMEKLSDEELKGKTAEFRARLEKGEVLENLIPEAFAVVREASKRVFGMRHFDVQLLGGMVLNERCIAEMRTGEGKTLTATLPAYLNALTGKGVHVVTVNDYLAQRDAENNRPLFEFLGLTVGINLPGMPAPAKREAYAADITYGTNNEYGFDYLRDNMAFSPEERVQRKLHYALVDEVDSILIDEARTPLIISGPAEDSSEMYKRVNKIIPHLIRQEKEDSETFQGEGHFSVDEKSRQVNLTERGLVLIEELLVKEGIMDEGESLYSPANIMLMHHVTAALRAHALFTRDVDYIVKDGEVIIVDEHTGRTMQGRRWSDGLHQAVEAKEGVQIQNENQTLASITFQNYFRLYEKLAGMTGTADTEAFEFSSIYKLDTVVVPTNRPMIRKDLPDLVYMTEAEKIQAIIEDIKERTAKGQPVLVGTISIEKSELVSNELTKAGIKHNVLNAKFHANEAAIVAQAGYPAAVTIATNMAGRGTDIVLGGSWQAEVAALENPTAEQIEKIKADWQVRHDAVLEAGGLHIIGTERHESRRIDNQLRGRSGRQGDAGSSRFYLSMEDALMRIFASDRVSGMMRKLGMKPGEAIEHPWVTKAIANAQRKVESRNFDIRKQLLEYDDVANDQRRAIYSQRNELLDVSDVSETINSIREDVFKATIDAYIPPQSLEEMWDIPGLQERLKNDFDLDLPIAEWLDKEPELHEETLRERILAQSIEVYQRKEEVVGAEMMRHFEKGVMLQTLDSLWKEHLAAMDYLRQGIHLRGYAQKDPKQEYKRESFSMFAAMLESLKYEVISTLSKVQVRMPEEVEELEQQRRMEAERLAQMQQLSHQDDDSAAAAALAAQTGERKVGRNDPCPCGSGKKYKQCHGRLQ

[2] = molecular target: T1, Ubiquitin-activating enzyme e1, putative (Leishmania donovani (strain BPK282A1)) (UniProt E9BSI1); assay: Leishmania donovani Ubiquitin Activating Enzyme (LdE1); format: functional; conditions: 30 µM
T1 sequence (whole entry): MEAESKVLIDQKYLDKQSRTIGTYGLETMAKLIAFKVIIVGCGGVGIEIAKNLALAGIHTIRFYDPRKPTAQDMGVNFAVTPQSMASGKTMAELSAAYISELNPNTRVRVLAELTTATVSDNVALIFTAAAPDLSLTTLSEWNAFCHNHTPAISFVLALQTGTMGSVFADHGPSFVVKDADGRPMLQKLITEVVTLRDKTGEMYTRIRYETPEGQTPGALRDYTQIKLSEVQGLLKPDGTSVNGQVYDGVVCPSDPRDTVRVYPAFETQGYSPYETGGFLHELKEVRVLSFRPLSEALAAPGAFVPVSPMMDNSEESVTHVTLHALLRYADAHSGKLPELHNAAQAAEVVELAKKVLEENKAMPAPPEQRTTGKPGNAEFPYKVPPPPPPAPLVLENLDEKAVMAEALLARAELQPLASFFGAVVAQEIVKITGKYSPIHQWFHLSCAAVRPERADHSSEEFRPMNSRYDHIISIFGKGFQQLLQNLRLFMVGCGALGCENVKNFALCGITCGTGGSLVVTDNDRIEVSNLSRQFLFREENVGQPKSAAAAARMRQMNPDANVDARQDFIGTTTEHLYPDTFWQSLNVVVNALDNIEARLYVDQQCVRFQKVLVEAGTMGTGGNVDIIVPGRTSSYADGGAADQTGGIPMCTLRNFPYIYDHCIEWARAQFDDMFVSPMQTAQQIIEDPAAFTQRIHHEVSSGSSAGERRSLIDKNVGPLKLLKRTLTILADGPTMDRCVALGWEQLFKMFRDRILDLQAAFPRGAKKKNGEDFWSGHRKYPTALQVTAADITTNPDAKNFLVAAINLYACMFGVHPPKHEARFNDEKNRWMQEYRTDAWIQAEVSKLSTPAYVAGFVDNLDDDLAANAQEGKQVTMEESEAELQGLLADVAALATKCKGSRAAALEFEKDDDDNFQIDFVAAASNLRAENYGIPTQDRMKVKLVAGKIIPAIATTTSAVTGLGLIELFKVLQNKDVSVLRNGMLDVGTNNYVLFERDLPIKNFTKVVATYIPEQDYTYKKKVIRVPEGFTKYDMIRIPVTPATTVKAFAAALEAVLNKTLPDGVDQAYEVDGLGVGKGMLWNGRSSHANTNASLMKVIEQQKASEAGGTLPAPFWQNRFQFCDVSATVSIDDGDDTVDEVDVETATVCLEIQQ

[3] = molecular target: AMP-activated protein kinase, AMPK (Homo sapiens) (UniProt P54646+O43741+P54619+Q9UGJ0+Q9Y478+Q13131+Q9UGI9); assay: AMP-dependent Kinase enzyme assay. An in vitro enzyme assay that detects ADP turnover that is directly proportional to AMPK activity. This uses naive AMPK that is activated during the assay with MK-8722; format: functional; conditions: 30 µM
[4] = molecular target: Sialic acid-binding Ig-like lectin 9 (Homo sapiens) (UniProt Q9Y336); assay: Hs-Siglec9 ALPHAscreen SOP 20170721; conditions: 10 µM
Sialic acid-binding Ig-like lectin 9 (Homo sapiens), sequence (Q9Y336 whole entry): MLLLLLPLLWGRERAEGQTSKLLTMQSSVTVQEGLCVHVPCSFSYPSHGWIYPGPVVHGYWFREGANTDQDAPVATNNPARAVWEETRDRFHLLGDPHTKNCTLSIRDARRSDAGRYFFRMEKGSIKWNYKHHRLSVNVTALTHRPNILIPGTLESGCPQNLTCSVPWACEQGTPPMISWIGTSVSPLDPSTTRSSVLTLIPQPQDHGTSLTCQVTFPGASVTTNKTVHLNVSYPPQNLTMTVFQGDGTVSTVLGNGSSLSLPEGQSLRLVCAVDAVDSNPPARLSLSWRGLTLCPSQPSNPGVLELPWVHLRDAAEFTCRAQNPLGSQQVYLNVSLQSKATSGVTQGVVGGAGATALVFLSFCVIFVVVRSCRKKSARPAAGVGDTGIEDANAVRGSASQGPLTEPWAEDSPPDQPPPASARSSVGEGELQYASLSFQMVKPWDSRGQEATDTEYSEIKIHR

Trypanosoma cruzi = assay: Trypanosoma cruzi phosphomannomutase and mannose-1-phosphate guanylyltransferase assay; format: functional; conditions: 10 µM
[5] = molecular target: T2, Arginase-2, mitochondrial (Homo sapiens) (UniProt P78540); assay: in vitro enzyme assay to detect the production of urea directly proportional to the activity of Arginase II; format: functional; conditions: 33.3 µM; note: in the data most compounds retested in dose-response had high values
T2 sequence (whole entry): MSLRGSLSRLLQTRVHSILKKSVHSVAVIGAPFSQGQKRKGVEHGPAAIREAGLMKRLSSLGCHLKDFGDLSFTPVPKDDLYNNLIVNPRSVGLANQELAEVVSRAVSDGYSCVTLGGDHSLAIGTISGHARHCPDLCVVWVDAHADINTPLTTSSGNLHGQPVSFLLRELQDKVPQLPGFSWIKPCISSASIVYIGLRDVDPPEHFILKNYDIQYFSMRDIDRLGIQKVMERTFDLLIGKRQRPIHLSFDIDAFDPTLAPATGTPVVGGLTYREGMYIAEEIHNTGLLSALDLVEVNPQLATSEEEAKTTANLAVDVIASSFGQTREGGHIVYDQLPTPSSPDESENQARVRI

[6] = molecular target: T3, Proteasome subunit beta (Trypanosoma cruzi) (UniProt O96673); assay: Trypanosoma cruzi proteasome chymotrypsin-like activity (TcProtChymo) assay.; note: in the data most compounds retested in dose-response had high values; format: functional; conditions: 9.37 µM
T3 sequence (whole entry): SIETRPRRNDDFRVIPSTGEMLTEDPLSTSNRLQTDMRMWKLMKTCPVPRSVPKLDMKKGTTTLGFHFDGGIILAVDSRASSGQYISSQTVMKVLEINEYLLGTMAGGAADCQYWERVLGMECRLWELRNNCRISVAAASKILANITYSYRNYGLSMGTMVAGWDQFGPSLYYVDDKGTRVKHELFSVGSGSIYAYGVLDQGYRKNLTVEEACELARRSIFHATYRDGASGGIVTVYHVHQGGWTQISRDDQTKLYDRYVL

Homo sapiens = species: Homo sapiens; assay: To identify inhibition of the IFN signalling (Jak-Stat) pathway via expression of an eGFP reporter gene under the control of an IFN-stimulated response element (ISRE) containing MxA promoter.; format: functional; conditions: 30 µM
[7] = molecular target: T4, Tyrosyl-tRNA synthetase, putative (Trypanosoma cruzi (strain CL Brener)) (UniProt Q4DSP6); assay: Trypanosoma cruzi tyrosyl tRNA synthetase (TcYRS) _High Tyrosine SOP; format: functional; conditions: 30 µM; note: in the data most compounds retested in dose-response had high values
T4 sequence (whole entry): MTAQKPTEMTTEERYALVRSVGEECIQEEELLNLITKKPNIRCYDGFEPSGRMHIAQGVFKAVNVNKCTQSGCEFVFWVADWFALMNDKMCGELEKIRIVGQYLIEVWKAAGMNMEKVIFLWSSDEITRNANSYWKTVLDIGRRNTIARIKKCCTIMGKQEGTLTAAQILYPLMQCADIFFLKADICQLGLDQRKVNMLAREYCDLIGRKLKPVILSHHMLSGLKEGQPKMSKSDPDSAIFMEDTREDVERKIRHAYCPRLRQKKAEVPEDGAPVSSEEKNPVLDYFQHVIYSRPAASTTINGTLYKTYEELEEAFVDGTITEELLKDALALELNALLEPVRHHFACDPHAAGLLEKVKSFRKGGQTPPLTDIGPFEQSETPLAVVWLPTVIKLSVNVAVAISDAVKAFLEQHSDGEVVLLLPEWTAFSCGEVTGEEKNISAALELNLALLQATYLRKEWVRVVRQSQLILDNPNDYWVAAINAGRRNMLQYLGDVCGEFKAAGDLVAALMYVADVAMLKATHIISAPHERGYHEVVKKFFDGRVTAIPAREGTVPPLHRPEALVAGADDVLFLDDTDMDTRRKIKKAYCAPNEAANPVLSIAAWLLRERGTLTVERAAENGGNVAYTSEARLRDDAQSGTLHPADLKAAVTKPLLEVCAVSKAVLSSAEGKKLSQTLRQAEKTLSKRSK

[8] = molecular target: T4, Tyrosyl-tRNA synthetase, putative (Trypanosoma cruzi (strain CL Brener)); assay: Trypanosoma cruzi tyrosyl tRNA synthetase (TcYRS) SOP; format: functional; conditions: 30 µM
[9] = molecular target: Chromo domain-containing protein 1 (Saccharomyces cerevisiae (strain ATCC 204508 / S288c) (Baker's yeast)) (UniProt P32657); assay: ScCHD-1 Enzyme Inhibition Assay; format: functional; conditions: 30 µM; note: in the data most compounds retested in dose-response had high values
Chromo domain-containing protein 1 (Saccharomyces cerevisiae (strain ATCC 204508 / S288c) (Baker's yeast)), sequence (P32657 whole entry, the tested form may be a part): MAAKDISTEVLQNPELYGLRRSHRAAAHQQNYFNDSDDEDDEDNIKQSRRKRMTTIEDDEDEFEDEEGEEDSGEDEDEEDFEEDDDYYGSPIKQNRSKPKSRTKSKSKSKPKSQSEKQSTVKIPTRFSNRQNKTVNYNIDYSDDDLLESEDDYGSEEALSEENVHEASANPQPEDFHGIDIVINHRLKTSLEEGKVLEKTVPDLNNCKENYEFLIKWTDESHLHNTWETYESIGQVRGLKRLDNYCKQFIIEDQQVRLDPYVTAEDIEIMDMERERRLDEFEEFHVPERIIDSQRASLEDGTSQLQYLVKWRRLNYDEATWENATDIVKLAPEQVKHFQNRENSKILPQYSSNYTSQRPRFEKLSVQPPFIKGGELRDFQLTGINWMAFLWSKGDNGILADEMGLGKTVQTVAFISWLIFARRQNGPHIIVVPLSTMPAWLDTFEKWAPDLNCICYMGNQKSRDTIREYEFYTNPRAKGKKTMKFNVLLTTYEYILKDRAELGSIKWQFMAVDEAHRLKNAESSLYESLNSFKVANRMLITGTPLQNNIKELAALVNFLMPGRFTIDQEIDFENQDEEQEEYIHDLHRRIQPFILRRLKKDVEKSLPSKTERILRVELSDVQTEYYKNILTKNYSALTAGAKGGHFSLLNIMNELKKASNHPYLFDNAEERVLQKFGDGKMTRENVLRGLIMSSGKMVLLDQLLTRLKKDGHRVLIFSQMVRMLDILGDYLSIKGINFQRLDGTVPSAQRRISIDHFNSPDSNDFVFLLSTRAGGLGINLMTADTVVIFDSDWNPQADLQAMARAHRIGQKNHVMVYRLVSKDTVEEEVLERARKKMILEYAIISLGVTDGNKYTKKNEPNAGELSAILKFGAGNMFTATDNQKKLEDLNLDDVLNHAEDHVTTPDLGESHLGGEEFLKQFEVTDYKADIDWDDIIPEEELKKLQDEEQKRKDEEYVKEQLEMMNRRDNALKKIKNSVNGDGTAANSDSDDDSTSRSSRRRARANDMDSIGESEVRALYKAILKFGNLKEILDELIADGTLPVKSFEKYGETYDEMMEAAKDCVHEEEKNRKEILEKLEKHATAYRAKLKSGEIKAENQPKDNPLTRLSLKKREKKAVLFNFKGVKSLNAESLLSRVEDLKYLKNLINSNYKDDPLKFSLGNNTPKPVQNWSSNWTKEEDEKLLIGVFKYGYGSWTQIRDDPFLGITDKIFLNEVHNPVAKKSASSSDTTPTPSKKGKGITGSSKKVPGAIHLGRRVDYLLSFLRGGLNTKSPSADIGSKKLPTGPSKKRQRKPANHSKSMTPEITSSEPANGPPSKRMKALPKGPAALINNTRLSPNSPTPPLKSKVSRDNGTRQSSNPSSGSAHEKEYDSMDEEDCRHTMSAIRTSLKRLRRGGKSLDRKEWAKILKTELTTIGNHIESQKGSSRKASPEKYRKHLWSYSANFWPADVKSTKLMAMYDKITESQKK

| Structure (SMILES) | Percent Effect [1] [%] | Percent Effect [2] [%] | Percent Effect [3] [%] | Percent Effect [4] [%] | Percent Effect (Trypanosoma cruzi) [%] | Percent Effect [5] [%] | Percent Effect [6] [%] | Percent Effect (Homo sapiens) [%] | Percent Effect [7] [%] | Percent Effect [8] [%] | Percent Effect [9] [%] |
| --- | --- | --- | --- | --- | --- | --- | --- | --- | --- | --- | --- |
| Cc1c[nH]c(CN(C)c2nc(C3CCCC3)nc3c2cnn3C)n1 | -3.47 | 1.39 | 3.98 | -7.75 | -3.01 | 2.21 | 3.68 | -3.43 | 0 | 2.56 | -2.96 |
| Cc1cccc(-n2ncc(C(=O)N3CCn4c(C)nnc4C3)c2C)c1 | -5.28 | 13.2 | 0.162 | -0.191 | -4.58 | 1.8 | 5.16 | 12.8 | -0.493 | 3.7 | -0.99 |
| CNC(=O)NC(=O)CN1CCC(c2cccc(F)c2)C1 (stereo not drawn) | -1.99 | 0 | 5.35 | -0.914 | -2.82 | 2.3 | -2.51 | 11.3 | 2.45 | 4.88 | 4.66 |
| CC1CN(CC(=O)Nc2cccnc2)CCN1c1nccs1 (stereo not drawn) | -0.157 | 2.7 | -1.61 | 7.17 | -0.464 | 3.14 | 1.26 | 27.8 | 1.98 | -1.22 | 13.7 |
| CC(C)C(C(=O)N1CCN(c2ccncc2)CC1)n1cncn1 (stereo not drawn) | -5.41 | 15.6 | -0.644 | 10.9 | 6.98 | -34.5 | 11.8 | 8.3 | 4.3 | 13.6 | -7.32 |
| CCOc1ccc(Cl)c(C(=O)N2CCN(CCO)CC2)n1 | -5.67 | 10.4 | -0.195 | 9 | -3 | 0.356 | 4.05 | 5.42 | 4.85 | 9.76 | -4.45 |
| O=C(Nc1ccccn1)N(CCO)Cc1ccsc1 | -2.18 | 10.5 | 4.91 | 14.4 | 0.564 | 0 | 11.2 | 9.82 | 8.33 | 17.1 | -3.38 |
| CS(=O)(=O)NCC(=O)NC1CCc2nccn2C1 (stereo not drawn) | 0.138 | 5.33 | -3.96 | -2.36 | -7.69 | 1.56 | 12.7 | 2.1 | 4.92 | 8.64 | -13.2 |
